These results are taken from ChEMBL document CHEMBL3988442, “University of Dundee, Small-Polar-MMV Screening Library” (2021).

Hit rate of the full screen: of about 66,000 compounds, about 960 (1.5%) showed an effect of 50% or more. The entries come from a sample that favours strong results as a whole.

The assay deals with Trypanosoma brucei. The experiment in a line: Trypanosoma brucei 72 hour study. It counts as functional, organism-based. More on the design: scale not given: in the data most compounds retested in dose-response had high values.

Regarding `COCCCNc1c(-c2ccc(Cl)cc2)c(=O)c1=O`, under “30.3 µM, […]”, the “Percent Effect” value was found to be 13.47%.

`O=C(c1cnccn1)N1CCCC(Cc2cccc3ncccc23)C1` (stereo not given): where the note is “30.3 µM, […]”, the “Percent Effect” value is listed as -10.31%.

Take `CN(C)C(=O)[C@@H]1CCO[C@@H]2CCN(CCOCc3ccccc3)C[C@H]21.O=C(O)C(F)(F)F`: the “Percent Effect” value (30.3 µM, […]) is -3.678%.

Turning to `CC(C)(C)c1nc(NS(=O)(=O)c2ccccc2F)no1`, the “Percent Effect” value (30 µM, 30.03 µM) is recorded as -17.01%.

In the case of `O=C(NCC1CC1)C1CCC2(CCN(C(=O)c3ccncc3)CC2)O1.O=C(O)C(F)(F)F` (stereo not given), the “Percent Effect” value (30.3 µM, […]) is listed as -42.23%.

On to `Cc1noc(C)c1CN1CCO[C@H]2[C@H](Oc3ncccc3F)CC[C@@H]21.O=C(O)C(F)(F)F.O=C(O)C(F)(F)F`, for which the “Percent Effect” value (30 µM, 30.03 µM) is on record as -9.669%.

Take `CCCN(CCc1ccccn1)C(=O)CCc1cnn(C)c1`: the “Percent Effect” value (30 µM, 30.03 µM) is -34.35%.

Turning to `CCN(CC)Cc1ccc(C(=O)N2CCCC2Cn2cccn2)cc1` (stereo not given), the “Percent Effect” value (10 µM) was -13.25%.

For the compound `CCc1cnc(CN(C)C2CCN(CC(=O)Nc3nccs3)C2)o1` (stereo not given), the “Percent Effect” value (10 µM) is given as -37.99%.

In the case of `COc1ccc(N2Cc3nc(=O)n(Cc4cccc(F)c4)n3C2=O)cc1`, the “Percent Effect” value (30 µM, 30.03 µM) is recorded as -5.99%.

Take `CCN1CCn2c(C)cnc2C12CCN(C(=O)NCC(C)C)CC2.O=C(O)C(F)(F)F`: the “Percent Effect” value (30.3 µM, […]) is given as -30.2%.

For the compound `Cc1ccc(Cl)cc1NC(=O)C1CC(=O)N(Cc2ccccn2)C1` (stereo not given), where the note is “30 µM, 30.03 µM”, the “Percent Effect” value worked out at 8.87%.

As to `O=C(Nc1ccccn1)C1CC(=O)N(Cc2ccccn2)C1` (stereo not given), the “Percent Effect” value (30 µM, 30.03 µM) is reported as -8.332%.

On to `COc1ncccc1NC(=O)C1CC(=O)N(Cc2ccccn2)C1` (stereo not given), for which the “Percent Effect” value (30 µM, 30.03 µM) stood at 55.04%.

For `CC(C)(C)NC(=O)CCOc1cccc(F)c1`, the “Percent Effect” value (10 µM) is on record as -74.47%.

`COc1ccccc1CN1CC[C@]2(C[C@@H](OC)CO2)C1.O=C(O)C(F)(F)F`: the “Percent Effect” value (30 µM, 30.03 µM) is recorded as -26.27%.

Consider `Cc1nn(C)c2c(NCCCn3cccn3)nc(C(C)C)nc12`, for which the “Percent Effect” value (30.3 µM, […]) was -9.582%.

Consider `COc1cc(C(=O)NCCc2ccccc2OC)on1`, for which the “Percent Effect” value (30.3 µM, […]) came to 101.4%.

Take `COc1cc(C(=O)NCCc2ccc(OC)c(OC)c2)on1`: the “Percent Effect” value (30.3 µM, […]) turned out to be 8.881%.

For `COc1cc(C(=O)NCCCc2ccccc2)on1`, the “Percent Effect” value (30.3 µM, […]) was determined as 10.61%.

Consider `Cc1occc1C(=O)N1CCC2(CCN(Cc3ccccn3)C2=O)C1.O=C(O)C(F)(F)F` (stereo not given), for which the “Percent Effect” value (30 µM, 30.03 µM) was -18.48%.

For the compound `Cc1cc(C)nc(N2CCN(Cc3nccn3C)CC2)n1.O=CO`, the “Percent Effect” value (30.3 µM, […]) was -2.711%.

As to `Cc1noc(C)c1CN1C[C@@H](OCc2ccccn2)[C@H]2OCCC[C@H]21.O=C(O)C(F)(F)F.O=C(O)C(F)(F)F`, the “Percent Effect” value (30 µM, 30.03 µM) is -32.5%.

Consider `O=C(O)C(F)(F)F.O=c1ccc2c([nH]1)CCC(NCc1ccc3c(c1)OCO3)C2` (stereo not given), for which, where the note is “30.3 µM, […]”, the “Percent Effect” value was -24.67%.

`CC(C)CCN1C2(CCN(C(=O)CN(C)C)C2)c2ccccc2S1(=O)=O.O=C(O)C(F)(F)F` (stereo not given): the “Percent Effect” value (30.3 µM, […]) is -2.24%.

Take `COc1ccc2c(c1)OC1(CCN(Cc3cccc(C)c3)CC1)CC2=O`: the “Percent Effect” value is on record as -0.9536% (30.3 µM, […]) and -48.74% (10 mM, 10 mM as filed; unlikely as a test dose).

Take `COc1ccc2c(c1)OC1(CCN(Cc3ccccc3C)CC1)CC2=O`: the “Percent Effect” value is 99.25% (30.3 µM, […]) and -45.93% (10 mM, 10 mM as filed; unlikely as a test dose).

Consider `COc1ccc2c(c1)OC1(CCN(Cc3ccc(C)cc3)CC1)CC2=O`, for which the “Percent Effect” value reads like this: (30.3 µM, […]) -15.07%; (10 mM, 10 mM as filed; unlikely as a test dose) -53.52%.

Turning to `COc1ccc(N2CCN(C(=O)[C@H]3[C@@H]4CNC[C@@H]43)CC2(C)C)cc1`, the “Percent Effect” value (30 µM, 30.03 µM) is -58.92%.

Take `Cc1ccc(N2CCC(c3cc(Cc4ccccc4)n[nH]3)CC2)nn1`: the “Percent Effect” value (30.3 µM, […]) is -45.15%.

Regarding `c1ncc2c(n1)CN(c1ncnc3[nH]ccc13)CC2`, under “30 µM, 30.03 µM”, the “Percent Effect” value is -32.45%.

As to `Cc1ccc(CN2CCCC3(CCN(S(C)(=O)=O)C3)C2)o1.O=C(O)C(F)(F)F` (stereo not given), the “Percent Effect” value (30 µM, 30.03 µM) was found to be 16.24%.

On to `CN1CCN([C@@H]2CCN(CC3=Cc4cc(Cl)ccc4OC3)C[C@H]2O)CC1`, for which the “Percent Effect” value (30.3 µM, […]) was found to be 22.23%.

Turning to `CCc1ccc(C2NCCc3cc4c(cc32)OCCO4)cc1` (stereo not given), the “Percent Effect” value (30.3 µM, […]) is reported as 67.24%.

In the case of `O=C(NCC1CCOC1)N1CCN(Cc2ccc3c(c2)CCO3)CC1` (stereo not given), the “Percent Effect” value (30 µM, 30.03 µM) came to 54.6%.

Turning to `O=C(Nc1cccc(CN2CCOC2=O)c1)N1CCCC1`, the “Percent Effect” value (30 µM, 30.03 µM) is on record as -2.123%.

Turning to `COc1ccc(C)cc1S(=O)(=O)NCC(c1cccn1C)N(C)C` (stereo not given), the “Percent Effect” value (30 µM, 30.03 µM) is on record as -85.17%.

In the case of `CN(C)Cc1cn2c(n1)CN(C(=O)Cc1ccsc1)CC2.O=C(O)C(F)(F)F`, where the note is “30 µM, 30.03 µM”, the “Percent Effect” value is -42.4%.

As to `O=C(NCCc1ccn(-c2ccc(F)cc2)n1)C1CCCO1` (stereo not given), the “Percent Effect” value (30.3 µM, […]) is 99.62%.

Consider `O[C@]12CC[C@H](CC1)N(Cc1ccc(F)cc1)C2CN1CCOCC1` (stereo not given in full), for which the “Percent Effect” value (30.3 µM, […]) is recorded as -19.63%.

`COc1cc(C(=O)N2CCCC(c3cc(C)[nH]n3)C2)cc(OC)c1C` (stereo not given): the “Percent Effect” value (30.3 µM, […]) was -7.766%.

On to `CC(C)NC(=O)c1cc2c(c3ccccc3n2C)n1C(=O)N(C)C`, for which the “Percent Effect” value (30 µM, 30.03 µM) amounted to 61.67%.

As for `COCCN1CCC(CNC(=O)c2cc(C)cc(C)c2)C1` (stereo not given), the “Percent Effect” value (30 µM, 30.03 µM) is 28.41%.

For the compound `CC[C@@H]1N(Cc2ccc(OC)cc2)CCC[C@]12CCC(=O)N2CCOC.O=C(O)C(F)(F)F`, the “Percent Effect” value (30.3 µM, […]) is -46.04%.

Consider `CCn1c(CN2CCCC(O)(c3ccc(F)cc3)CC2)cnc1SC.O=C(O)CC(O)(CC(=O)O)C(=O)O` (stereo not given), for which, under “30.3 µM, […]”, the “Percent Effect” value came to -0.3019%.

With `CC1CN(C)c2ccccc2CN1CCn1cncn1` (stereo not given), under “30 µM, 30.03 µM”, the “Percent Effect” value is given as -41.9%.

In the case of `O=C(c1ccc[nH]1)N1CCn2cc(Cn3cncn3)nc2C1`, the “Percent Effect” value (30 µM, 30.03 µM) is recorded as -19.87%.
